Our source for the cell viability values is the supplement of paper PMC13094657.

± gives the standard deviation of the averaged measurements.
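Further: viability of the cells left after supernatant collection, read with Deep Blue dye added for 4 h, as absorbance at 570 nm minus 600 nm.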

The assay has as its system MDA-MB-231. In words: cell viability relative to vehicle unstimulated control (fraction); higher = more viable cells. The following applies: pre-treatment time: 18 h then 24 h IFNg/TNF.
`CC1CCC(C(C)C)C(O)C1` [(1R,2S,5R)-(-)-menthol] (compound dose: 10 uM): the cell viability worked out at 0.935 ± 0.035.
For `C=C1C(=O)[C@@]23[C@H](O)C[C@@H]4C(C)(C)C(=O)CC[C@@]4(C)[C@@H]2CC[C@@H]1[C@H]3O` [Glaucocalyxin A] (compound dose: 10 uM) the value was 0.832 ± 0.078; for `C[C@@H]1C(=O)O[C@H]2C[C@@]34[C@H]5C[C@@H](C(C)(C)C)[C@]36[C@@H](OC(=O)[C@@H]6O)O[C@@]4(C(=O)O5)[C@]21O` [Ginkgolide A] (compound dose: 10 uM), 1.03 ± 0.13.
Then `C=C(C)[C@@H]1CC[C@@H](C)[C@@H]2CCC(C)=C[C@@H]21` [Amorpha-4,11-diene] (compound dose: 10 uM), with 1.01 ± 0.06.
For `C[C@]1(OC(=O)/C=C/c2ccccc2)C[C@@H](O)[C@]2(O)C=CO[C@@H](O[C@@H]3O[C@H](CO)[C@@H](O)[C@H](O)[C@H]3O)[C@@H]21` [Harpagoside] (compound dose: 10 uM), the cell viability is 0.987 ± 0.013.
`CC(C)(O)CCC(=O)[C@](C)(O)C1[C@H](O)C[C@@]2(C)[C@@H]3CC=C4[C@@H](C[C@H](O)[C@@H](O)C4(C)C)[C@]3(C)C(=O)C[C@]12C` (stereo partly drawn) [Cucurbitacin IIb] (compound dose: 10 uM): the cell viability is 0.943 ± 0.021.
For `CC(C)C1=C[C@H]2[C@@H](CC[C@]2(C)O)[C@](C)(O)CC1` [Alismoxide] (compound dose: 10 uM) the value was 1.01 ± 0.018; for `C[C@@H]1O[C@@H](O[C@H]2[C@H](OC(=O)[C@]34CCC(C)(C)C[C@H]3C3=CC[C@@H]5[C@@]6(C)C[C@H](O)[C@H](O[C@@H]7O[C@H](CO)[C@@H](O)[C@H](O)[C@H]7O)[C@@](C)(CO)[C@@H]6CC[C@@]5(C)[C@]3(C)C[C@H]4O)OC[C@H](O)[C@@H]2O)[C@H](O)[C@H](O)[C@H]1O[C@@H]1OC[C@@H](O)[C@H](O[C@@H]2OC[C@](O)(CO)[C@H]2O)[C@H]1O` [Polygalacin D] (compound dose: 10 uM), 0.821 ± 0.05; for `CC(C)=CCC[C@@](C)(O)[C@H]1CC[C@]2(C)[C@@H]1[C@H](O)C[C@@H]1[C@@]3(C)CC[C@H](O)C(C)(C)[C@@H]3CC[C@]12C` [(20R)-Protopanaxadiol] (compound dose: 10 uM), 0.9532 ± 0.0069.
Then `COC(=O)C1=CO[C@@H](O[C@@H]2O[C@H](CO)[C@@H](O)[C@H](O)[C@H]2O)[C@@H]2C(CO)=C[C@H](O)[C@H]12` [Methyl deacetylasperulosidate] (compound dose: 10 uM), with 0.956 ± 0.085; and `CC(CCC(OC1OC(CO)C(O)C(O)C1OC1OC(CO)C(O)C(O)C1O)C(C)(C)O)C1CCC2(C)C3CC=C4C(CCC(OC5OC(CO)C(O)C(O)C5O)C4(C)C)C3(C)C(O)CC12C` (stereo not drawn) [Mogroside III-E] (compound dose: 10 uM), with 1.08 ± 0.013.
For the molecule `C=C1CC[C@@H]2[C@](C)(CO)[C@H](O)CC[C@@]2(C)[C@@H]1/C=C/C1=CCOC1=O` [14-Deoxy-11,12-didehydroandrographolide] (compound dose: 10 uM), the cell viability was 0.857 ± 0.047.
For `CC1(C)[C@@H](O[C@H]2O[C@H](C(=O)O)[C@@H](O)[C@H](O)[C@H]2O[C@@H]2O[C@H](C(=O)O)[C@@H](O)[C@H](O)[C@H]2O)CC[C@]2(C)[C@H]3C(=O)C=C4[C@@H]5C[C@@](C)(C(=O)O)CC[C@]5(C)CC[C@@]4(C)[C@]3(C)CC[C@@H]12` [Dipotassium glycyrrhizinate] (compound dose: 10 uM) the value was 0.924 ± 0.031; for `CC(C)=CCC[C@](C)(O)[C@@H]1CC=C(C)CC1` [alpha-Bisabolol] (compound dose: 10 uM), 0.9925 ± 0.0046; for `CC(C)=CCC[C@](C)(O[C@@H]1O[C@H](CO)[C@@H](O)[C@H](O)[C@H]1O)[C@H]1CC[C@]2(C)[C@@H]1[C@H](O)C[C@@H]1[C@@]3(C)CC[C@H](O[C@@H]4O[C@H](CO)[C@@H](O)[C@H](O)[C@H]4O[C@@H]4O[C@H](CO)[C@@H](O)[C@H](O)[C@H]4O)C(C)(C)[C@@H]3CC[C@]12C` [Ginsenoside Rd] (compound dose: 10 uM), 1 ± 0.022.
Then `C=C1C(=O)O[C@@H]2/C=C(\C)[C@@H](OC(C)=O)C/C=C(\COC(C)=O)C[C@@H](OC(=O)/C(C)=C/CO)[C@@H]12` [Eupalinolide B] (compound dose: 10 uM), with 0.899 ± 0.057.
For `COC(=O)C1=C2CCOC3=C2C2=C1C(=O)[C@@H]1C[C@H]4N(C[C@@H](CC3)[C@@]24C)C[C@H]1C` [Daphnicyclidin D] (compound dose: 10 uM) the value was 0.948 ± 0.076; for `CC1OC(OC2C(CO)OC(OCC3OC(OC(=O)C45CCC(C)(C)CC4C4=CCC6C7(C)CCC(OC8OCC(O)C(O)C8O)C(C)(CO)C7CCC6(C)C4(C)CC5)C(O)C(O)C3O)C(O)C2O)C(O)C(O)C1O` (stereo not drawn) [Hederacoside D] (compound dose: 10 uM), 0.923 ± 0.067; for `Cc1cc(O)cc(O[C@@H]2O[C@H](CO)[C@@H](O)[C@H](O)[C@H]2O)c1` [Orcinol glucoside] (compound dose: 10 uM), 1.05 ± 0.027.
As for `C=C1C(OC(C)=O)C(OC(C)=O)C(OC(=O)c2cccnc2)C(C)(C)C=CC(C)C(OC(C)=O)C2(O)CC(C)(OC(C)=O)C(OC(=O)c3ccccc3)C2C1OC(C)=O` (stereo not drawn) [Pepluanin A] (compound dose: 10 uM), the cell viability was found to be 1.11 ± 0.017.
Then `COc1cc2cc3c4c(cc5c(c4c2cc1OC)OCO5)CCN3C` [Dehydrodicentrine] (compound dose: 10 uM), with 0.946 ± 0.021.
Then `O=c1c(O)c(-c2ccc(O)c(O)c2)oc2cc(O)cc(O)c12` [Quercetin] (compound dose: 10 uM), with 0.974 ± 0.095; and `CC12CCC(C1)C(C)(C)C2=O` (single isomer, unassigned; (-)) [(-)-Fenchone] (compound dose: 10 uM), with 1.121 ± 0.0077; and `O=c1c(O)c(-c2ccc(O)cc2)oc2cc(O)cc(O)c12` [Kaempferol] (compound dose: 10 uM), with 0.969 ± 0.079.
Then `CC1(C)CC[C@]2(C(=O)O)CC[C@]3(C)C(=CC[C@@H]4[C@@]5(C)CC[C@H](O[C@@H]6O[C@H](C(=O)O)[C@@H](O)[C@H](O)[C@H]6O)C(C)(C)[C@@H]5CC[C@]43C)[C@@H]2C1` [Calenduloside E] (compound dose: 10 uM), with 1.07 ± 0.054.
For `C/C=C(\C)C(=O)O[C@H]1[C@H](O)[C@]2(COC(C)=O)[C@H](O)C[C@]3(C)C(=CC[C@@H]4[C@@]5(C)CC[C@H](O[C@@H]6O[C@H](C(=O)O)[C@@H](O[C@@H]7O[C@H](CO)[C@@H](O)[C@H](O)[C@H]7O)[C@H](O)[C@H]6O[C@@H]6O[C@H](CO)[C@@H](O)[C@H](O)[C@H]6O)[C@](C)(CO)[C@@H]5CC[C@]43C)[C@@H]2CC1(C)C` [Isoescin IA] (compound dose: 10 uM), the cell viability came to 1.001 ± 0.0061.
For `CC(C)C1=CC(=O)C(C)(C2C(O)CC3(C)C4CC=C5C(CCC(OC6OC(CO)C(O)C(O)C6OC6OC(C)C(O)C(O)C6O)C5(C)C)C4(C)C(=O)CC23C)O1` (stereo not drawn) [Picfeltarraenin IB] (compound dose: 10 uM) the value was 1.02 ± 0.067; for `C=C(C)[C@@H]1CC=C(CO)CC1` [(S)-(-)-Perillyl alcohol] (compound dose: 10 uM), 0.984 ± 0.02; for `C=C(C)C(=O)O[C@H]1CC2=C[C@@H](C/C(C)=C/[C@H]3OC(=O)C(=C)[C@H]13)OC2=O` [Deoxyelephantopin] (compound dose: 10 uM), 0.768 ± 0.041.
For `C[C@H]1O[C@@H](O[C@H]2CC[C@@]3(C)[C@@H](CC[C@]4(C)[C@@H]3C=C[C@]35OC[C@@]6(CCC(C)(C)C[C@H]63)[C@@H](O)C[C@]54C)[C@]2(C)CO)[C@H](O)[C@@H](O[C@@H]2O[C@H](CO)[C@@H](O)[C@H](O)[C@H]2O)[C@H]1O` [Saikosaponin A] (compound dose: 10 uM) the value was 1.015 ± 0.0091.
Then `CC[C@@H](C(=O)[C@@H](C)[C@@H](O)[C@H](C)CCc1ccc(C)c(O)c1C(=O)O)[C@H]1O[C@](CC)([C@H]2CC[C@](O)(CC)[C@H](C)O2)C[C@@H]1C` [Lasalocid (sodium)] (compound dose: 10 uM), with 0.865 ± 0.04; and `C=C1[C@H](OC(C)=O)[C@@H](O)[C@@H](OC(=O)c2cccnc2)C(C)(C)/C=C/[C@H](C)[C@H](OC(C)=O)[C@@]2(O)C[C@@](C)(OC(C)=O)[C@H](OC(=O)c3ccccc3)[C@@H]2[C@H]1OC(C)=O` [Jatrophane 5] (compound dose: 10 uM), with 1.12 ± 0.027; and `C=C[C@H]1[C@H](O[C@@H]2O[C@H](CO)[C@@H](O)[C@H](O)[C@H]2O)OC=C2C(=O)OCC[C@]21O` [Swertiamarin] (compound dose: 10 uM), with 0.9564 ± 0.0069.
For `Cc1coc2c1C(=O)C(=O)c1c-2ccc2c(C)cccc12` [Tanshinone I] (compound dose: 2 uM), the cell viability is 0.921 ± 0.029.
Then `CC(=O)OCC1=CO[C@@H](OC(=O)CC(C)C)[C@H]2C1=C[C@H](OC(=O)CC(C)C)[C@]21CO1` [Valepotriate] (compound dose: 10 uM), with 0.185 ± 0.028.
Regarding `CC(C)=CCC[C@](C)(O[C@@H]1O[C@H](CO[C@@H]2O[C@H](CO)[C@@H](O)[C@H](O)[C@H]2O)[C@@H](O)[C@H](O)[C@H]1O)[C@H]1CC[C@]2(C)[C@@H]1[C@H](O)C[C@@H]1[C@@]3(C)CC[C@H](O[C@@H]4O[C@H](CO)[C@@H](O)[C@H](O)[C@H]4O[C@@H]4O[C@H](CO)[C@@H](O)[C@H](O)[C@H]4O[C@@H]4OC[C@@H](O)[C@H](O)[C@H]4O)C(C)(C)[C@@H]3CC[C@]12C` [Notoginsenoside Fa] (compound dose: 10 uM), the cell viability was determined as 1.21 ± 0.15.
For `C=C(C)[C@@H]1CC[C@]2(C(=O)O)CC[C@]3(C)[C@H](CC[C@@H]4[C@@]5(C)CCC(=O)C(C)(C)[C@@H]5CC[C@]43C)[C@@H]12` [Betulonic acid] (compound dose: 10 uM) the value was 0.836 ± 0.033; for `C[C@@H]1CC[C@]2(C(=O)O)CC[C@]3(C)C(=CCC4[C@@]5(C)CC[C@H](O[C@@H]6OC[C@H](O)[C@H](O)[C@H]6O)C(C)(C)C5CC[C@]43C)[C@@H]2[C@]1(C)O` (stereo partly drawn) [Ziyuglycoside II] (compound dose: 10 uM), 0.934 ± 0.014.
